Assay results published in PubChem BioAssay (NCI).
The panel holds about 83,000 compounds, 20% with a hit somewhere; the sample as a whole holds those more often.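 Single-dose data. Exposure time 48 hours. Values below 10 considered active.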 Calls of active or inactive are those of the source.

How the values were obtained:
Experiment in all cases: NCI-60 one-dose screen, 48 h (100 = growth as untreated, 0 = no growth, -100 = all killed)
Conditions in all cases: 10 µM unless noted
NCI-H23 lung = system: NCI-H23 lung
NCI-H226 lung = system: NCI-H226 lung
NCI-H322M lung = system: NCI-H322M lung
HOP-62 NSCLC = system: HOP-62 NSCLC
NCI-H460 lung = system: NCI-H460 lung
A549/ATCC NSCLC = system: A549/ATCC NSCLC
786-0 renal = system: 786-0 renal
COLO 205 colon = system: COLO 205 colon
DU-145 prostate = system: DU-145 prostate
MALME-3M melanoma = system: MALME-3M melanoma
MDA-MB-231 breast = system: MDA-MB-231 breast
RXF 393 renal = system: RXF 393 renal
SF-268 CNS = system: SF-268 CNS
SF-295 CNS = system: SF-295 CNS
SF-539 CNS = system: SF-539 CNS
UACC-257 melanoma = system: UACC-257 melanoma
M14 melanoma = system: M14 melanoma
K-562 leukemia = system: K-562 leukemia

Measured: growth

COc1ccccc1CNCCCN1C(=O)c2ccc3c4c(ccc(c24)C1=O)C(=O)N(CCCNCCCN)C3=O
active: NCI-H23 lung -63.4% | NCI-H322M lung 1.95% | NCI-H460 lung -26.5% | A549/ATCC NSCLC 9.81% | COLO 205 colon -87.8% | DU-145 prostate -1.55% | MALME-3M melanoma -41.9% | RXF 393 renal -36.9% | SF-268 CNS -0.397% | SF-539 CNS 8.47% | UACC-257 melanoma -74.4% | M14 melanoma -44.1%
inactive: NCI-H226 lung 38.7% | HOP-62 NSCLC 11.6% | 786-0 renal 11% | MDA-MB-231 breast 12.2% | SF-295 CNS 14.5%

O=C(/C=C/c1ccccc1)c1c[nH]c2ccccc2c1=O
active: NCI-H23 lung 9.55% | NCI-H226 lung 8.22% | NCI-H322M lung -7.62% | NCI-H460 lung -32.8% | A549/ATCC NSCLC 3.17% | 786-0 renal 4.48% | COLO 205 colon 0.617% | DU-145 prostate 7.22% | MDA-MB-231 breast -1.53% | SF-268 CNS -14.1% | SF-295 CNS -51.7% | SF-539 CNS -24.5% | M14 melanoma -24%
inactive: HOP-62 NSCLC 23.6% | K-562 leukemia 11.1% | MALME-3M melanoma 43.6% | RXF 393 renal 18.1% | UACC-257 melanoma 58.9%

O=C1NN(C(=O)c2ccccc2)C(c2ccc(Cl)c(Cl)c2)=C/C1=C\c1ccccc1[N+](=O)[O-]
active: NCI-H23 lung -16.9% [6.75 µM] | NCI-H226 lung -10.3% [6.75 µM] | NCI-H460 lung -25% [6.75 µM] | COLO 205 colon -79.4% [6.75 µM] | RXF 393 renal 7.22% [6.75 µM] | SF-295 CNS -37.5% [6.75 µM] | M14 melanoma -28% [6.75 µM]
inactive: NCI-H322M lung 27.1% [6.75 µM] | HOP-62 NSCLC 37.8% [6.75 µM] | A549/ATCC NSCLC 14.4% [6.75 µM] | 786-0 renal 31.1% [6.75 µM] | DU-145 prostate 25.3% [6.75 µM] | K-562 leukemia 15.1% [6.75 µM] | MALME-3M melanoma 56.5% [6.75 µM] | MDA-MB-231 breast 49.9% [6.75 µM] | SF-268 CNS 49% [6.75 µM] | SF-539 CNS 15.2% [6.75 µM] | UACC-257 melanoma 35.4% [6.75 µM]

NC(N)=N/N=C/c1ccc(Cl)cc1
inactive: NCI-H23 lung 99.7% | NCI-H226 lung 80.1% | NCI-H322M lung 105% | HOP-62 NSCLC 75% | NCI-H460 lung 53.6% | A549/ATCC NSCLC 92.1% | 786-0 renal 97.1% | COLO 205 colon 77.6% | DU-145 prostate 73.8% | K-562 leukemia 14% | MALME-3M melanoma 88.3% | MDA-MB-231 breast 97.5% | RXF 393 renal 89.3% | SF-268 CNS 68.5% | SF-295 CNS 81.9% | SF-539 CNS 99.1% | UACC-257 melanoma 80.7% | M14 melanoma 66.2%

N/C(=C\C(=O)n1nc(-c2ccccc2)cc1N)c1ccccc1
inactive: NCI-H23 lung 58.3% | NCI-H226 lung 73.4% | NCI-H322M lung 65.4% | HOP-62 NSCLC 64% | NCI-H460 lung 36% | A549/ATCC NSCLC 55.1% | 786-0 renal 65% | COLO 205 colon 41.6% | DU-145 prostate 58.2% | K-562 leukemia 25.6% | MALME-3M melanoma 42.6% | MDA-MB-231 breast 51.5% | RXF 393 renal 77.2% | SF-268 CNS 63.8% | SF-295 CNS 44.5% | SF-539 CNS 59.4% | UACC-257 melanoma 58.3% | M14 melanoma 31.6%

CN(C)CC(=O)c1ccc2cc(Br)c3ccccc3c2c1
inactive: NCI-H23 lung 74.1% | NCI-H226 lung 88.1% | NCI-H322M lung 75.7% | HOP-62 NSCLC 83.2% | NCI-H460 lung 59.4% | A549/ATCC NSCLC 51.5% | 786-0 renal 47.4% | COLO 205 colon 74.1% | DU-145 prostate 77.8% | K-562 leukemia 38.5% | MALME-3M melanoma 106% | MDA-MB-231 breast 76.4% | RXF 393 renal 72.2% | SF-268 CNS 77.6% | SF-295 CNS 82.8% | SF-539 CNS 79.5% | UACC-257 melanoma 66% | M14 melanoma 77.2%

CC(C)OC1OC(OC(C)C)C(OC(C)C)OC1OC(C)C (stereo not drawn)
inactive: NCI-H23 lung 94.9% | NCI-H226 lung 99.9% | NCI-H322M lung 98.1% | HOP-62 NSCLC 123% | NCI-H460 lung 104% | A549/ATCC NSCLC 92.4% | 786-0 renal 99.4% | COLO 205 colon 112% | DU-145 prostate 112% | K-562 leukemia 92.5% | MALME-3M melanoma 119% | MDA-MB-231 breast 91.8% | RXF 393 renal 127% | SF-268 CNS 96.5% | SF-295 CNS 109% | SF-539 CNS 105% | UACC-257 melanoma 92.2% | M14 melanoma 99.2%

CCN(CC)c1ccc(/C=N/N=C(N)N)cc1
inactive: NCI-H23 lung 65.7% | NCI-H226 lung 84.5% | NCI-H322M lung 87.7% | HOP-62 NSCLC 54.8% | NCI-H460 lung 23.3% | A549/ATCC NSCLC 44.6% | 786-0 renal 72.4% | COLO 205 colon 30.2% | DU-145 prostate 55.5% | K-562 leukemia 26.3% | MALME-3M melanoma 58.9% | MDA-MB-231 breast 66% | RXF 393 renal 68% | SF-268 CNS 45.7% | SF-295 CNS 27.8% | SF-539 CNS 51.8% | UACC-257 melanoma 47.9% | M14 melanoma 42.4%
